HTR5A ag – HTR5A agonism, opioid heterodimer counter-screen | P47898 | HTR5A agonist assay, luminescence, cell-based | activation, % at 9.3 µM | 340,000 compounds, 0.61% hits | AID 504692; in the data active means activation mostly above about 9.5%, no sharp cut-off; inactive means mostly below about 7.6%
Target sequence (P47898 whole entry, looked up): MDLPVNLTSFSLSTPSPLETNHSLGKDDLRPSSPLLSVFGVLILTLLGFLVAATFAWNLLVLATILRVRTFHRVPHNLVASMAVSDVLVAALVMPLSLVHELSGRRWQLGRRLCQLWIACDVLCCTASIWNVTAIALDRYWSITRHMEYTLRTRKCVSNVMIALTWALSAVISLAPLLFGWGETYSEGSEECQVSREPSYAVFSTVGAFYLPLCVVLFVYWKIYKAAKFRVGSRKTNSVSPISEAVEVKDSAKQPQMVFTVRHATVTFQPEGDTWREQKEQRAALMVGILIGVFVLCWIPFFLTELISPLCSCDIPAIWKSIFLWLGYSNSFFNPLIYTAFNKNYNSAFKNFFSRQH
OPRM1-OPRD1 ag – OPRM1-OPRD1 heterodimerization agonism. 340,000 compounds, 0.3% hits. cells, luminescence. activation, % at 9.3 µM. P35372+P41143. AID 504326; in the data active means activation above about 18%
HTR5A inv ctr – HTR5A inverse agonism, opioid heterodimer counter-screen | P47898 | HTR5A cell line, luminescence | inhibition, % at 9.3 µM | 340,000 compounds, 0.083% hits | AID 504634; in the data active means inhibition mostly above about 23%, no sharp cut-off; inactive means mostly below about 18%
NALP1 yeast inh – blocks the NALP1 inflammasome reconstituted in yeast | S. cerevisiae NALP1/ASC/caspase-1 growth, X-gal OD620, 72 h | inhibition, % at 10 µM | 280,000 compounds, 0.61% hits; in the data active means inhibition mostly above about 24%, no sharp cut-off; inactive means mostly below about 32%
PolyA inhibitor – yeast polyadenylation inhibition; activity score, % at 12 µM; 300,000 compounds, 0.02% hits; S. cerevisiae SKY197-pL101 polyadenylation reporter, beta-gal luminescence; efflux-impaired pdr1/pdr3 knockout yeast; score 100 = 6 SD above DMSO;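 active means lowest replicate activity score at least 50, where 100 means six control SD above control mean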;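 further: yeast exposed to compound for 9 h at 30 °C; higher score means more reporter readthrough which indicates perturbed polyadenylation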
OPRM1-OPRD1 inv – mu-delta opioid heterodimer inverse agonism; inhibition, % at 9.3 µM; P35372+P41143; 340,000 compounds, 0.21% hits; cell-based MOR-DOR heterodimer luminescence; in the data active means inhibition above about 22%, passing the limit was not always enough
Numbers stand for hits; - = inactive; . = not tested or not shown. A selection: hits, their analogues and other compounds. The true share with any hit is near 1.6%.

SMILES	HTR5A ag	OPRM1-OPRD1 ag	HTR5A inv ctr	NALP1 yeast inh	PolyA inhibitor	OPRM1-OPRD1 inv
Cc1ccc(-c2cc(-c3ccccc3)nc(NN)n2)cc1	-	-	33	-	-	43
COc1ccc(Cn2c(=O)c3cccnc3n(Cc3ccc([N+](=O)[O-])cc3)c2=O)cc1	-	-	-	32	-	-
NC(=O)c1cc([N+](=O)[O-])ccc1NCc1ccc(O)cc1	-	-	-	.	.	-
C/C(=N/NS(=O)(=O)c1cc(C)ccc1C)c1c[nH]c2ccccc12	12	-	-	-	-	-
Cc1cc(S(=O)(=O)Nc2ccc(C(=O)N3CCN(c4ccccc4O)CC3)cc2)ccc1F	14.1	-	-	-	-	-
CCOC(=O)c1cc(CC)sc1NC(=O)CN1C(=O)C(=O)N(CC(C)C)C1=O	-	-	-	.	-	-
CCN(CC)CCNC(=O)c1ccc(NC(=O)c2ccc(S(=O)(=O)N3CCCC3)cc2)cc1	-	-	-	.	.	-
CCOC(=O)C1(Cc2ccccc2)CCN(Cc2cn(CC(=O)OC)c3ccccc23)CC1	-	-	-	-	-	-
Cc1ccc(S(=O)(=O)/N=C2/C=C(Sc3ncn[nH]3)C(=O)c3ccccc32)c(C)c1	.	.	.	-	.	.
Cc1ccc(C)c(NC(=S)NC(NC(=O)N(C)C)C(Cl)(Cl)Cl)c1 (stereo unspecified)	-	-	-	-	-	-
CCOc1ccccc1NC(=O)CSc1ccccc1	-	-	-	27	-	-
CCOC(=O)c1nn(-c2ccc3c(c2)OCO3)cc1O	-	-	-	.	-	-
COCC(C)n1c(C)cc(C(=O)COC(=O)c2c(C)nn(-c3ccccc3)c2C)c1C (stereo unspecified)	10	-	-	-	-	-
Cc1ccccc1NC(=S)N(Cc1ccccc1)Cc1cccs1	-	-	-	-	-	-
CC1CCCC(NS(=O)(=O)c2ccc3c(c2)OCCO3)C1C (stereo unspecified)	-	-	-	27	-	-
CCC1CN(C(=O)N2CCC(C(=O)NCc3cccc(OC)c3OC)CC2)c2cc(C)ccc2O1 (stereo unspecified)	-	-	-	-	-	-
COC(=O)CCC(=O)OC1(C)C(=O)C2=CN(C3CC3)C(c3ccc(OC)cc3)=CC2=C(Br)C1=O (stereo unspecified)	9.4	-	-	.	-	-
O=C(CCNS(=O)(=O)c1ccccc1C(F)(F)F)NCCCSc1ccccc1	-	-	-	-	-	-
COC(=O)/C(=C\C(=O)c1ccccc1)Nc1cccc(C(F)(F)F)c1	-	-	-	-	-	-
O=C1N=C(N2CCN(c3ccccc3)CC2)SC1Cc1ccccc1 (stereo unspecified)	-	-	-	40	-	-
Cn1c(=O)oc2cc(S(=O)(=O)N3CCC(C(=O)NCc4ccccc4Cl)CC3)ccc21	-	-	-	-	-	-
COc1cc2[nH]c3ccccc3c2cc1C	-	-	-	22.1	-	-
O=C(/C=C/c1cccc([N+](=O)[O-])c1)c1ccco1	-	-	-	47	-	-
C=CCOc1ccc(/C=N/NC(=O)c2c(C)nc3ccc(Cl)cn23)cc1	11	-	-	-	-	-
COc1ccccc1OCCN1CSC(=S)N(C)C1	-	-	-	108	-	-
SMILES	HTR5A ag	OPRM1-OPRD1 ag	HTR5A inv ctr	NALP1 yeast inh	PolyA inhibitor	OPRM1-OPRD1 inv
O=C(NCCc1c[nH]c2ccccc12)C(=O)NCC1OCCN1S(=O)(=O)c1ccc(F)cc1 (stereo unspecified)	-	-	-	-	-	-
O=C(O)CCC(=O)Nc1cccc2cccnc12	-	-	-	-	-	-
Cn1c(SCC(=O)NC2CC2)nnc1-c1ccccc1	-	-	-	-	-	-
Cc1nc2ccc(NC(=O)Cc3ccc(Br)cc3)cc2s1	-	-	-	.	-	-
COC(=O)c1sc(N)c(C(=O)OC)c1COC(=O)c1c(C)noc1C	-	-	46	-	-	46
Cc1ccc(-c2cc(C(=O)O)n[nH]2)s1	-	-	-	-	-	-
O=C(CCC1CCCCC1)NCCN1C2=NC[C@@H](Cc3ccccc3)N2C[C@H]1Cc1ccc(O)cc1	-	-	-	-	-	-
Cc1ccc(/C=C/c2ccc(=O)n(Cc3ccc(F)cc3)n2)cc1	-	-	-	-	-	-
CCOC(=O)N1CCC(NC(=O)CCC(=O)N2CCOc3ccc(C)cc32)CC1	-	-	-	-	-	-
CCOC(=O)/C=C/C(=O)Nc1cccc([N+](=O)[O-])c1	-	-	-	81	-	-
CCOCCCNCc1ccc(OCc2ccccc2Cl)cc1	-	-	-	52	-	-
COc1cccc(N2CCN(C(=S)NCc3ccco3)CC2)c1	13	-	-	-	-	-
c1ccc(Nc2nc(N3CCCCC3)nc(N3CCCCC3)n2)cc1	-	-	-	-	-	-
O=C(NCc1cccnc1)c1csc2c1CCCC2	-	-	-	-	-	-
CCn1c(SCC(=O)N2CCOCC2)nc2c([nH]c3ccccc32)c1=O	-	-	-	-	-	-
CN(C)CCNC=C(C(=O)Nc1ccc(Cl)cc1Cl)C(=O)Nc1ccc(Cl)cc1Cl	-	-	-	80	-	-
COc1ccc(/C(N)=N/OC(=O)c2c(-c3ccccc3Cl)noc2C)cc1OC	12	-	-	-	-	-
ClC1(Cl)CC1Cn1c(C2CC2)nc2ccccc21 (stereo unspecified)	-	-	-	-	-	-
COc1ccc2nc(C)cc(N/N=C/c3ccc(F)cc3)c2c1	-	31	-	-	-	-
CCOC(=O)c1ccc2[nH]c3ccccc3c2c1	-	-	-	-	-	-
CCOc1ccc(CN(C(=O)c2oc3cc(C)ccc3c2C)C2CCS(=O)(=O)C2)cc1 (stereo unspecified)	-	-	-	-	-	-
O=C(O)/C(=C\c1cccc([N+](=O)[O-])c1)c1ccc(S(=O)(=O)N2CCCCC2)s1	-	-	-	23	-	-
COc1ccc(CC(NC(=O)c2ccccc2)C(=O)NCC(=O)O)cc1 (stereo unspecified)	-	-	-	-	-	-
CCn1cc(C(=O)OCC(=O)Nc2ccc(C(C)C)cc2)c(=O)c2ccc(C)nc21	-	-	-	25	-	-
CN(CC(=O)Nc1ccc(F)cc1)C(=O)Cn1nnc(-c2ccccc2)n1	-	-	-	-	-	-
Cc1ccc(C(=O)Nc2nnc(COc3ccccc3)s2)cc1	-	-	-	-	-	-
CC(CC(=O)c1ccc(F)cc1)N1CCN(c2ccccc2)CC1 (stereo unspecified)	-	-	-	.	.	-
O=S(=O)(c1ccc(Cl)s1)N1CCC(Cc2ccccc2)CC1	-	-	-	40	-	-
O=C(O)c1ccc(N/N=C/c2cc3cc4c(cc3nc2Cl)OCCO4)cc1	-	-	-	.	-	-
Cc1nn(-c2ccccn2)c2c1C(c1ccccc1Cl)C1=C(N2)c2ccccc2C1=O (stereo unspecified)	-	-	-	-	-	26

Compound activity from PubChem.
